This note sets out measurements from PubChem BioAssay AID1359 (The Scripps Research Institute Molecular Screening Center, 2008).

Each structure is given as a SMILES string. In all, about 220,000 compounds went through this assay and about 970 (0.44%) were called active. Many of the other results were omitted from the sample, so actives are more common in it than they were. A number with no mark means an inactive call. No stated cut-off is given here; in the data, active means activation above about 27%; inactive means the rest.

The target in the test is Neuropeptide Y receptor type 2 (Homo sapiens) (UniProt P49146). Description: NPY-Y2 potentiators or agonists, primary screen, cell-based (AID 1359).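 Further: cells stimulated with NPY near EC25 plus isoproterenol at EC100; 0% = vehicle plus submaximal agonist and 100% = vehicle plus saturating agonist.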 As to conditions: cells expressing NPY-Y2, potentiator/agonist read-out; at 3.6 µM; active compounds read high.
Neuropeptide Y receptor type 2 (Homo sapiens), sequence (P49146 whole entry, looked up): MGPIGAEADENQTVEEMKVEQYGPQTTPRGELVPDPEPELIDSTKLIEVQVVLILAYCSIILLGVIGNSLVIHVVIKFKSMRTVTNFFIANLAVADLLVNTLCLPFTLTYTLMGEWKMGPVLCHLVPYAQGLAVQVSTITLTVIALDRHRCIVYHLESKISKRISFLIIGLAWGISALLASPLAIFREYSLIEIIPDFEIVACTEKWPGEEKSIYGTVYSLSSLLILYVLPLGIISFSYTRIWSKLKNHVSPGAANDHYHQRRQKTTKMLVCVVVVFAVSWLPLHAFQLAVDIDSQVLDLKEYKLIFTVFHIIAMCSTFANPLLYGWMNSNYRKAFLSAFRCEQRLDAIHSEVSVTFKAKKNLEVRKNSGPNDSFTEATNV
For the molecule `Cc1ccccc1Nc1c(-c2ccccc2)nc2ncccn12`, the activation is 22.6%. The figure for `COc1ccc(C(=O)NC2(C(F)(F)F)NC(=O)N(CCCc3ccccc3)C2=O)c(OC)c1OC` (configuration not stated) is -6.73%. The value for `O=C(O)/C=C\C(=O)Nc1ccc(OCc2ccccc2)cc1` was -1.76%; that for `OC(COCc1ccco1)CN1CCN(c2ccccc2)CC1` (configuration not stated) was -8.6%; that for `O=C(Nc1cccc(S(=O)(=O)Nc2ccc(Cl)cc2)c1)c1ccc2c(c1)OCCO2` was 35% (active). On to `COc1ccc(C(=O)C2CCCN(Cc3cccn3-c3ccccn3)C2)c(C)c1` (configuration not stated), for which the activation was 89.8% (active).

For `C/C(=N\NC(=O)C(N)=O)c1ccc2c(c1)OCCO2`, the activation is -7.65%. The value for `O=C(Nc1sc2c(c1-c1nc3ccccc3[nH]1)CCCC2)C1CC1` was 30.3% (active); that for `O=C(Nc1ccc(Cl)cn1)c1ccc2c(c1)OCCO2` was -8.32%.

For `O=C(CC(O)(C(F)(F)F)C(F)(F)F)Nc1ccc(Cl)c(Cl)c1`, the activation is 52.9% (active). The value for `O=C1c2ccccc2C(=O)c2c1cccc2N1CCN(CCO)CC1` was 7.55%; that for `CC(C)(C)OC(=O)N/N=C/c1ccc(C(=O)O)cc1` was 10%; that for `CC(=O)c1c(-c2ccccc2)c2ccccc2[nH]c1=O` was 6.99%. The figure for `O=C1NC(c2ccc(-c3ccccc3[N+](=O)[O-])o2)C(C(=O)c2ccc(Cl)cc2)C(O)(C(F)(F)F)N1` (configuration not stated) is 37.4% (active); for `CC(CO)NCC12CC3CC(CC(C3)C1)C2` (configuration not stated) it is 2.65%. With `O=C(Nc1ccccc1)N1CCN(C2c3ccccc3-c3ccccc32)CC1`, the activation was -13.1%.

On to `COc1ccc(Cc2n[nH]c(=S)n2NC(=O)Nc2ccc(C)cc2)cc1`, for which the activation was 7.41%.

`COc1ccc(OCc2cn3c(C)cc(C)nc3n2)cc1`: the activation is 1.94%.

`CC(C)OP(=O)(OC(C)C)C(Nc1ccccc1)c1cccc([N+](=O)[O-])c1` (configuration not stated): the activation is -1.74%. `Cc1ccc(NC(=O)C(=O)NCc2ccc(/C=N/NC(=O)c3c(C)nc4cc(C)ccn34)o2)cc1`: the activation was 12.4%. The figure for `Cc1noc(COc2ccccc2OCc2onc(C)c2Cl)c1Cl` is 0.6%; for `O=C1CCCC(O)=C1N=Nc1ccc(S(=O)(=O)N2CCOCC2)cc1` it is 4.38%; for `COc1cc(N2C(=O)c3ccccc3C2=O)c(Cl)cc1C(=O)OCC(=O)N1CCOCC1` it is -10.6%. The figure for `O=C(Nc1cccc(S(=O)(=O)N2CCCCC2)c1)c1ccc2c(c1)OCO2` is 1.87%; for `Cc1nc([N+](=O)[O-])cn1CC(=O)Nc1ccc2c(c1)OCO2` it is -19.2%; for `CN(C)S(=O)(=O)c1ccc(NC(=O)COC(=O)Cn2[nH]c(=O)c3ccccc3c2=O)cc1` it is -2.17%. For `COC(=O)c1ccccc1NC(=O)c1ccccc1NS(C)(=O)=O`, the activation was -6.98%. For the molecule `O=C(NCCc1ccccn1)c1cc(-c2ccc(Cl)cc2)nc2ccccc12`, the activation was -15.9%. The value for `CC(=O)C1C(c2ccc(Cl)cc2)NC(=O)NC1(O)C(F)(F)F` (configuration not stated) was -6.52%. Turning to `CN(C)CCNC(CC(=O)Nc1ccc(Cl)c(Cl)c1)C(=O)O` (configuration not stated), the activation is 4.29%. The figure for `CCOC(=O)c1c(C)nn(-c2ncccc2NC(=O)CCC(=O)O)c1C` is 2.97%; for `Cc1cccc(NC(=O)C(C)N2C(=O)C3C4CC(C(Br)C4Br)C3C2=O)c1` (configuration not stated) it is 33.6% (active); for `Cn1nc(C(C)(C)C)c(NC(=O)c2sccc2Cl)c1C(C)(C)C` it is -3.45%. As to `CCCC1OC23CCCCC2C(C#N)(C#N)C1(C#N)C(=N)O3` (configuration not stated), the activation is 7.5%. The figure for `Cc1ccc(Nc2nc(CSc3nnc(-c4ccncc4)n3-c3ccccc3C)cs2)cc1` is 2.6%. The value for `Cc1cccc(C)c1NC(=O)C1(C)c2cccc[n+]2CC(=O)N1Cc1cccs1` (configuration not stated) was -2.7%; that for `Cc1ccc(C)c2c1cc(C)c1nnc(SCC(=O)Nc3cccc(C(=O)O)c3)n12` was -10%.

With `Cc1ccc(NS(=O)(=O)c2cccs2)cc1S(=O)(=O)N1CCCCCC1`, the activation is 3.99%.

As for `COc1ccccc1N1CCN(C(=O)CSc2ncnc3c2cnn3-c2ccc(C)c(C)c2)CC1`, the activation was -4.38%. Turning to `CSCC(=O)N1CCCC(C(=O)c2cc(F)ccc2F)C1` (configuration not stated), the activation is 0.81%. For `C/C=C/C=C/C(=O)OCC(=O)Nc1ccc(Cl)cc1`, the activation was -15.7%. Consider `CC(C)(C)n1ncc2c(=O)n(Cc3ccc(Cl)cc3)cnc21`, for which the activation was -23.4%. The figure for `Cc1noc(COc2ccccc2OCC(O)CNC(C)(C)C)n1` (configuration not stated) is 102% (active); for `O=C(Nc1nc2ccc([N+](=O)[O-])cc2s1)c1ccncc1` it is 17.8%. The figure for `Cc1ccc(NC(=O)O/N=C/c2cccc([N+](=O)[O-])c2)cc1` is -2.02%; for `O=C(CN1CCN(Cc2ccccc2)CC1)NC(c1ccccc1)c1ccccc1` it is -14%.

`OC(COCC1COc2ccccc2O1)CN1CCN(c2ccc(F)cc2)CC1` (configuration not stated): the activation is 80.4% (active). As to `CCOC(=O)CSc1nccc(N(C)C)c1C#N`, the activation was -3.41%. For `N/C(=N\S(=O)(=O)c1cc(C(F)(F)F)cc(C(F)(F)F)c1)c1cccs1`, the activation is 46% (active). The value for `Cc1c(Cl)cccc1NC(=O)CSc1ccc(-c2cccnc2)nn1` was 2.4%; that for `CCOC(=O)c1[nH]ncc1CN1CCCC(C(=O)c2ccc(OC)cc2C)C1` (configuration not stated) was 3.33%. For the molecule `Cc1cccc(C)c1NC(=O)C(c1ccccc1)N1CC(=O)Nc2ccccc21` (configuration not stated), the activation was -1.44%.

With `COC(=O)c1ccc(CSc2nncn2N)cc1`, the activation is 2.75%. The value for `COc1ccc(N2C(=O)C(CC(=O)Nc3ccc(F)cc3)N(CCc3cccs3)C2=O)cc1` (configuration not stated) was 4.57%. The figure for `NC(=O)C1(N2CCCCC2)CCN(C(=O)c2ccc(C#Cc3ccccc3)o2)CC1` is 66.2% (active).

With `CC(O)CNCCOc1cccc(Oc2ccccc2)c1` (configuration not stated), the activation was -22.6%. Consider `Cc1ccccc1C(CC(=O)c1cccs1)C(C#N)C#N` (configuration not stated), for which the activation was 4.09%. The figure for `CC(=O)OC(C(=O)NCCc1ccccc1)c1cccnc1` (configuration not stated) is -16.8%.

Consider `C#CCOCCOCCOCCNc1nc(N2CCN(C(=O)[C@H](Cc3ccc(O)cc3)n3cc(C(N)CC(C)C)nn3)CC2)nc(N2CCN(C(=O)[C@H](CCC(=O)O)n3cc(C(N)[C@H](C)CC)nn3)CC2)n1` (some centres not stated), for which the activation is -9.15%. The figure for `CC(C)(O)C#Cc1ccc(C(=O)N2CCC(C(N)=O)(N3CCCCC3)CC2)cc1` is 14.8%; for `Cc1c(C(=O)NCCCc2ccccc2)cccc1[N+](=O)[O-]` it is 2.52%; for `CN(C)Cc1c(O)ccc2occ(C(O)c3ccccc3)c12` (configuration not stated) it is 92.7% (active). The figure for `CC(=O)N1C(=O)/C(=C2\SC(=S)N(NC(=O)c3ccc(O)cc3)C2=O)c2ccccc21` is -3.06%; for `O=C(CC(=O)Nc1ccc(Cl)c(Cl)c1)N/N=C/c1ccc(O)cc1` it is 7.69%; for `O=C1c2ccccc2C(=O)c2c1cccc2N1CCN(Cc2ccccc2)CC1` it is 48.8% (active).

Consider `Cc1nn(CCOc2ccc(Br)cc2)c(C)c1[N+](=O)[O-]`, for which the activation was 14.5%. Regarding `O=C(O)CCC(=O)Nc1nc2ccc([N+](=O)[O-])cc2s1`, the activation was 0.15%. `Cn1c(=O)c(Sc2ccc(Cl)cc2)c(O)c2ccccc21`: the activation was -8.34%. With `COc1ccc(NS(=O)(=O)c2cc(NC(=O)CC(=O)c3ccc([N+](=O)[O-])cc3)ccc2C)cc1`, the activation was -11.2%.

As to `CCc1c(C)sc(NC(=O)c2cccs2)c1C(N)=O`, the activation is 18%. Turning to `C/C(=N/NC(=O)c1ccn(C)n1)c1ccncc1`, the activation is 9.5%.

As to `CCOc1ccc(S(=O)(=O)N(CC(=O)NCC(F)(F)F)Cc2ccco2)cc1`, the activation is -4.11%.

For `O=[N+]([O-])c1ccc(N2CCN(CC(O)COc3ccccc3)CC2)cc1` (configuration not stated), the activation was -7.01%.

Turning to `CN(C)CCCN(C(=O)COc1ccccc1)c1nc2c(Cl)cccc2s1`, the activation was -2.96%.

Consider `COc1ccc2nc(NC(=O)c3ccc(Br)s3)sc2c1`, for which the activation was 11.8%. As to `CN(C)S(=O)(=O)c1ccc(NC(=O)COC(=O)c2n[nH]c3ccccc23)cc1`, the activation was 32.2% (active). The figure for `CCCN(CC(=O)Nc1ccccc1C)C(=O)c1cc(=O)[nH]c2ccccc12` is -12.5%.

Regarding `CCNS(=O)(=O)c1ccc(NC(=O)Nc2cccc(C(F)(F)F)c2)cc1`, the activation was 24.5%. The figure for `COc1ccc(NC(=O)c2cn(-c3ccccc3)nc2SC)cc1` is -16%. In the case of `CSc1nnc(SCc2nc3sc(C(=O)O)c(C)c3c(=O)[nH]2)s1`, the activation is 1.67%. The value for `O=C(c1c(Cl)cccc1Cl)N1CCN(c2cccc3[nH]ccc23)CC1` was 6.12%. The figure for `CCCCc1cc2c(s1)CCCC/C2=N/O` is 5.62%. The value for `Oc1ccc(/C=N/Nc2ccc(C(F)(F)F)cn2)cc1O` was 28.2% (active); that for `Cc1ccnc(NC(=O)C(C)N2C(=O)c3ccccc3C2=O)c1` (configuration not stated) was -9.95%; that for `CCN(C(=O)COC(=O)c1cc(S(=O)(=O)N2CCc3ccccc32)ccc1OC)C1CCS(=O)(=O)C1` (configuration not stated) was -3.32%. On to `CCOC(=O)C(Sc1ncc(C#N)c(N)n1)C(C)C` (configuration not stated), for which the activation was 41.9% (active). In the case of `CCOC(=O)/C(=C\c1ccc([N+](=O)[O-])cc1)C(=O)c1cc(C(C)=O)c(Nc2ccccc2)s1`, the activation is -2.39%. The figure for `NC(=O)CCC(NS(=O)(=O)c1ccc(Cl)cc1)C(=O)NCc1ccccc1Cl` (configuration not stated) is 10%. As for `Cc1nn(-c2ccccc2)c(C)c1/C=C/C(=O)OC(C)C(N)=O` (configuration not stated), the activation is -0.33%. In the case of `Oc1c(Br)cc(/C=N/NC(=S)NCC2CCCO2)cc1Br` (configuration not stated), the activation is 5.85%. The value for `CC1CCCCC1NC(=O)/C(C#N)=C/C=C/c1ccccc1[N+](=O)[O-]` (configuration not stated) was -5.09%. The figure for `Cc1cccn2c(CN(C)C3CCCc4ccccc43)c(C(=O)N3CCOCC3)nc12` (configuration not stated) is -13.5%.
